Source: PubChem BioAssay
RE007 growth inh: less growth of the S. pombe RE007 Vpr strain | S. pombe RE007 Vpr strain, BacTiter-Glo ATP luminescence, 24 h | hit rate 0.21% among 360,000 | Potency, µM (titrated, usually from 92.2 µM), without a hit: at the top dose activity change, negative = less growth, hits mostly inhibitors; active = well fitted falling curve with a large enough effect; inconclusive = small, poorly fitted or top-dose-only effect; inactive = no such curve, though single readings can be large or run the other way; also: nearly all actives have a fitted effect of over 50% in size
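Fission yeast RE007 carrying one integrated HIV-1 vpr copy, seeded at OD 0.01 in PMG+AL medium with 23 nL pinned compound. Grown 24 h at 30 degrees; viability read by BacTiter-Glo luminescence after 5 min.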
TbPYK inhibitor: inhibitors of Trypanosoma brucei pyruvate kinase. Q57TT1. TbPYK enzyme, Kinase-Glo Plus ATP luminescence, 45 min. Potency, µM (highest dose often 76.8 µM), inactives show at the top dose activity, negative = inhibition, actives largely listed as inhibitors. hit rate 0.12% among 410,000; also: nearly all actives have a fitted effect of over 50% in size
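ADP (130 uM final) triggers the TbPYK reaction after compound addition; incubation is 45 min at room temperature. Kinase-Glo Plus is then added and luminescence imaged. Normalized data are fitted to concentration-effect curves.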
LmPK inhibitor: blocks Leishmania mexicana pyruvate kinase activity | hit rate 0.37% among 290,000 | AID 1721 | Q27686 | Potency, µM (highest dose often 57.5 µM), inactives show top-dose activity change, negative = inhibition, most hits filed as inhibitors | purified LmPK, Kinase-Glo ATP luminescence, 1 h
Target sequence (Q27686 whole entry, looked up): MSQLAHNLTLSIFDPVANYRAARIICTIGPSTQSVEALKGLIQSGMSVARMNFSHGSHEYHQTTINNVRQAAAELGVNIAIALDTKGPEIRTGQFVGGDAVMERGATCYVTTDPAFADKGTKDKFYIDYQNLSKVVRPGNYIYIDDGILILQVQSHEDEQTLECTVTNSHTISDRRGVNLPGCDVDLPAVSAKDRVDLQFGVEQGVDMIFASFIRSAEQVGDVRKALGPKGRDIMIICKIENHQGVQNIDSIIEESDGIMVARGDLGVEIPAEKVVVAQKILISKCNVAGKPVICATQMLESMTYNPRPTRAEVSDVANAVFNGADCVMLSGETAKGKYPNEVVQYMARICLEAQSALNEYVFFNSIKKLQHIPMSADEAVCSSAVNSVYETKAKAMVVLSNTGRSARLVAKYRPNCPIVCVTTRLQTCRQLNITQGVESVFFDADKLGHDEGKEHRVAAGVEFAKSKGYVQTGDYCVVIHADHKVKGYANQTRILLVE
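Pyruvate kinase activity monitored as ATP production (luciferase luminescence). Conditions: 0.1 nM enzyme, 0.5 mM PEP, 0.1 mM ADP, 1 h, RT; normalized against uninhibited and no-enzyme wells.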
Sm TGR block: S. mansoni TGR enzyme inhibition | Q962Y6 | purified TGR, DTNB reduction, TNB absorbance 405 nm | Potency, µM (top dose mostly 114 µM), without a hit: at the highest dose activity change, negative = inhibition, usual class: inhibitors | hit rate 3% among 360,000; also: nearly all actives have a fitted effect of over 60% in size
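Kinetic colorimetric format: TGR-catalysed, NADPH-driven DTNB reduction monitored via TNB absorbance. Enzyme dispensed at 20 nM; compound exposure 15 min at room temperature before reaction start.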
Starred values were filed as active, the others as inactive; ? = inconclusive; . = no result given. Compounds with a hit are over-represented: about 3% of the library has one in this group of screens. Unless noted, calls follow the shape of the dose curve; as a rule, active = well fitted curve in the direction sought with a large enough effect; inconclusive = small, poorly fitted or top-dose-only effect, or another doubt; inactive = no such curve, though single readings can be large; an effect the other way counts as inactive or inconclusive. % is scaled to controls: 0 for no effect and ±100 for the full control effect; potency is read from the fitted curve at half-maximal effect.

SMILES	RE007 growth inh	TbPYK inhibitor	LmPK inhibitor	Sm TGR block
Cc1onc(C(=O)Nc2cccnc2Cl)c1[N+](=O)[O-]	1%	-3%	-1%	-21%
Cc1ccc(-n2nc(C)c3c(C)c(CCC(=O)NCc4ccccc4Cl)c(C)nc32)cc1	.	-5%	.	-2%
O=C(CSC1=Nc2ccccc2C2=NC(Cc3ccccc3)C(=O)N12)Nc1cccc(Cl)c1 (stereo not given)	.	-2%	.	1%
COCCn1c(CCC(=O)O)ccc1-c1cccs1	10%	1%	-2%	14µM*
COc1cccc(/C=C/c2nc(C#N)c(N3CCCCC3)o2)c1	.	0%	.	2%
O=C(c1ccco1)N1CCN(Cc2csc(-c3ccccc3Cl)n2)CC1	?	-2%	-3%	50µM*
Cc1c(Cl)cccc1NS(=O)(=O)c1ccccc1	2%	2%	.	.
O=C(c1cnn2c(C(F)(F)F)cc(-c3ccco3)nc12)N1CCCCCC1	-8%	2%	3%	?
COc1cc2c(cc1OC)CN(Cc1ccccc1)CC2	8%	-8%	-3%	10%
c1ccc(-c2nnc(CN3CCCCC3)o2)cc1	.	-4%	-7%	17%
O=C(O)c1ccc(-c2nnc(-c3ccc([N+](=O)[O-])cc3)o2)cc1	6%	3%	2%	-3%
COCCn1c(=NC(=O)CCS(=O)(=O)c2ccccc2)sc2ccccc21	13%	1%	.	.
COc1ccccc1S(=O)Cc1ccc(C(=O)NCCc2ccc(Cl)cc2)o1 (stereo not given)	-6%	-15%	8%	40µM*
Clc1ccc(-c2cn3nc4c(nc3n2)CCCC4)cc1	1%	-9%	14µM*	?
O=C(O)c1cccc(-n2cccc2/C=C/[N+](=O)[O-])c1	-11%	?	20%	4.5µM*
COc1ccc(-c2nc(CNC(=O)NC3CCCCC3)c(C)o2)cc1	.	1%	.	-7%
COc1cc(NCCCC(C)N)c2ncccc2c1 (stereo not given)	-22%	-14%	-12%	35µM*
CN(C)c1ccc(N2C(=O)CC(Sc3ccccc3C(=O)O)C2=O)cc1 (stereo not given)	6.3µM*	1%	3%	28µM*
O=C(c1cc2nc(-c3ccco3)cc(C(F)(F)F)n2n1)N1CCN(Cc2ccccc2)CC1	8%	0%	-1%	50µM*
CCN(CC)S(=O)(=O)c1ccc2c(c1)N(CC(=O)Nc1ccccc1F)C(=O)C1CCCN21 (stereo not given)	.	2%	.	-20%
C=CCN=c1scc(-c2ccc3c(c2)NC(=O)CO3)n1/N=C(\C)c1ccccn1	6%	3%	3%	35µM*
Cn1nnnc1SCC(=O)N1N=C(c2ccc(Cl)cc2)CC1c1ccco1 (stereo not given)	14%	3%	.	.
CNc1nc(-c2ccccc2)[n+](-c2ccc(C)cc2)s1	1%	?	22µM*	-34%
O=C(NC(=S)Nc1cccc2cc(O)ccc12)c1ccco1	-15%	-1%	-1%	10µM*
CC(=O)Nc1ccc(SC[C@H](c2ccccc2)N2CCN(CCc3ccccc3)CCC2=O)cc1	.	.	5%	14µM*
SMILES	RE007 growth inh	TbPYK inhibitor	LmPK inhibitor	Sm TGR block
COc1ccc(-c2nnc(SCC(=O)NC3CCCC3)nc2-c2ccc(OC)c(OC)c2)cc1OC	.	-13%	.	7%
N/C(=N\S(=O)(=O)c1ccccc1)c1ccc([N+](=O)[O-])cc1	-13%	-7%	2%	13µM*
CCNC(=O)c1cnc2sc(N3CCC(C)CC3)nn2c1=O	.	-1%	.	-1%
COc1cc(OC)cc(C(=O)NC(=S)NCc2ccco2)c1	0%	-19%	-1%	?
Cc1ccccc1CS(=O)(=O)c1nnc([C@H](Cc2ccccc2)NC(=O)OC(C)(C)C)o1	-15%	-5%	-1%	1.1µM*
COc1ccc2[nH]c(=O)c(CN(Cc3ccco3)Cc3nnnn3Cc3ccccc3)cc2c1	-9%	-9%	-3%	35µM*
Cc1ccc(/C=C/C(=O)OC(C)C(=O)Nc2ccc(Cl)cn2)o1 (stereo not given)	5%	?	-6%	13µM*
CC(C)c1onc(C(=O)Nc2cccc(O)c2)c1[N+](=O)[O-]	0%	4%	10%	?
